# Compounds without any hit were thinned out: in the full panel of roughly 83,000, 20% have a hit.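 Plates (96-well) were seeded with cells, treated with compound at one concentration, and incubated for 48 hours before percent growth was determined.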 Values without a mark were called inactive. Activity calls are given as the source filed them. How the source made its calls: active means growth percent below 10; inactive means the rest.
# What was measured:
# Test in all cases: NCI-60 one-dose screen, 48 h (100 = growth as untreated, 0 = no growth, -100 = all killed)
# Conditions in all cases: 10 µM unless noted
# DU-145 prostate = tested on: DU-145 prostate
# K-562 leukemia = tested on: K-562 leukemia
# MALME-3M melanoma = tested on: MALME-3M melanoma
# MDA-MB-231 breast = tested on: MDA-MB-231 breast
# RXF 393 renal = tested on: RXF 393 renal
# SF-268 CNS = tested on: SF-268 CNS
# SF-295 CNS = tested on: SF-295 CNS
# SF-539 CNS = tested on: SF-539 CNS
# UACC-257 melanoma = tested on: UACC-257 melanoma
# M14 melanoma = tested on: M14 melanoma
Compound,growth (DU-145 prostate),growth (K-562 leukemia),growth (MALME-3M melanoma),growth (MDA-MB-231 breast),growth (RXF 393 renal),growth (SF-268 CNS),growth (SF-295 CNS),growth (SF-539 CNS),growth (UACC-257 melanoma),growth (M14 melanoma)
CSc1nnc(-c2cnn3c2NC(c2ccccc2)C3)n1-c1ccc(C(F)(F)F)cc1 (stereo not given),85.1%,3.03% (active),69.8%,64.8%,79.1%,65.1%,32%,80.3%,51.4%,54.3%
N#Cc1c(-c2cccs2)cc(-c2cccnc2)[nH]c1=O,109%,98.2%,104%,105%,101%,100%,101%,95.5%,97.1%,106%
N#Cc1nn(-c2cc(=O)[nH]c3ccc(Cl)cc23)c(N)c1C#N,118%,-43.9% (active),91.9%,108%,107%,113%,97.6%,96%,87%,93.7%
Cc1ccc(-c2nc3nc(-c4ccc(F)cc4)nc(N4CCNCC4)c3o2)cc1,41.7%,-53.1% (active),107%,-29.1% (active),109%,96.7%,91.6%,-72.3% (active),105%,-70.9% (active)
CCCCCCC1(C)NCCO1 (stereo not given),111%,104%,105%,104%,118%,93.6%,102%,110%,99%,104%
CN1CCN(c2ccc(NC(=O)c3cncnc3Nc3ccc(OCc4ccccn4)c(Cl)c3)cc2)CC1,56.5%,-21.4% (active),-55.1% (active),-11.2% (active),27.9%,68.9%,61%,-12.7% (active),39%,-72.8% (active)
C/C(=N/O)c1ccc(F)cc1,5.59% (active),92.7%,130%,88%,64.1%,102%,75%,119%,95.3%,94.9%
Cc1ccc(Sc2oc(-c3ccc(C)cc3)nc2[P+](c2ccccc2)(c2ccccc2)c2ccccc2)cc1,11.6%,4.98% (active),-41.1% (active),-12.5% (active),-18.8% (active),10.9%,9.9% (active),-5.1% (active),0.818% (active),7.37% (active)
O=[N+]([O-])/C(=C/C=C/c1ccccc1)c1ccccc1,26%,24.4%,96.1%,61.7%,35.4%,35.3%,91.5%,36.8%,77%,37.8%
C=C1C(=O)O[C@H]2[C@H]1CC/C(COC(=O)N[C@H]1C[C@H](O[C@H]3C[C@](O)(C(=O)CO)Cc4c(O)c5c(c(O)c43)C(=O)c3c(OC)cccc3C5=O)O[C@@H](C)[C@H]1O)=C\CC[C@@]1(C)O[C@@H]21,69%,7.56% (active),-28.6% (active),11%,19.2%,64.2%,102%,20.8%,61.4%,82.6%
CCOC(=O)c1cc2c(=O)oc3ccccc3c2oc1=O,116%,122%,105%,101%,99.8%,108%,110%,100%,105%,118%
COc1ccc(C(=O)Nc2ncc(Cc3cccc(Cl)c3)s2)cc1OC,30.5%,11.6%,47.6%,39.1%,-7.25% (active),50.8%,6.3% (active),-12.3% (active),23.1%,8.45% (active)
CCOc1ccc(NC(=O)CSc2oc(-c3ccccc3)nc2S(=O)(=O)c2ccc(F)cc2)cc1,89.8%,65.9%,78.3%,64.2%,77.6%,60.2%,50%,6.59% (active),70.1%,86.9%
CC1(c2ccccc2O)NN=C(/N=C/c2cccc([N+](=O)[O-])c2)N1C(Cc1c[nH]c2ccccc12)C(=O)O (stereo not given),114%,89.8%,94.1%,80.5%,90.9%,95.7%,107%,99.4%,90.6%,92%
